Reference: PubChem BioAssay (EPA / NIEHS)
Calls of active or inactive are those of the source. The calls were made as follows: active = hit-call score of the fitted dose curve at least 0.9, where 1 is the maximum; inactive = score below 0.9.

Tests used:
Conditions in all cases: mRNA level, 48 h; actives raise or lower the signal
[1] = read-out: Apolipoprotein A-V (APOA5) gene, APOA5 (gene 116519); test: LTEA_HepaRG_APOA5: Life Technologies and Expression Analysis (LTEA) Assay for Apolipoprotein A-V (APOA5) gene using HepaRG (AID 2283474)
Summary of the method: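 Differentiated human HepaRG cells were exposed in duplicate for 48 h to eight half-log concentrations from 100 uM in 0.5% DMSO. APOA5 mRNA was quantified by TaqMan qRT-PCR, normalized to ACTB, GAPDH and POLR2A, and fitted bidirectionally against DMSO.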

[2] = read-out: Apoptosis regulator Bcl-2 (Homo sapiens) (UniProt P10415); test: LTEA_HepaRG_BCL2: Life Technologies and Expression Analysis (LTEA) Assay for Bcl-2 gene using HepaRG (AID 2283475)
Summary of the method: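 qRT-PCR read-out (Fluidigm TaqMan) of BCL2 transcript, normalised to three housekeeping genes, after 48 h chemical exposure of HepaRG cells; 8-point half-log series, top 100 uM, 0.5% DMSO vehicle. Gain or loss of signal fitted relative to DMSO baseline.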

[3] = read-out: Bcl-2 (BID) gene, BID (gene 637); test: LTEA_HepaRG_BID: Life Technologies and Expression Analysis (LTEA) Assay for Bcl-2 (BID) gene using HepaRG (AID 2283476)
Summary of the method: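 HepaRG, 48 h exposure, 8-pt half-log series, top 100 uM, 0.5% DMSO vehicle, duplicates. Readout: BID mRNA by TaqMan qRT-PCR; housekeeping-normalized; bidirectional curve fit vs DMSO baseline.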

Caspase-3 (Homo sapiens) = Caspase-3 (Homo sapiens) (UniProt P42574); test: LTEA_HepaRG_CASP3: Life Technologies and Expression Analysis (LTEA) Assay for cysteine-aspartic acid protease (CASP3) using HepaRG (AID 2283477)
Summary of the method: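 Differentiated human HepaRG cells in serum-free induction medium were exposed 48 h to 8-point half-log concentrations from 100 uM (0.5% DMSO vehicle). CASP3 mRNA was measured by qRT-PCR, normalised to ACTB, GAPDH and POLR2A, with bidirectional fitting against DMSO.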

[4] = read-out: Cytochrome P450 (CYP24A1), CYP24A1 (gene 1591); test: LTEA_HepaRG_CYP24A1: Life Technologies and Expression Analysis (LTEA) Assay for Cytochrome P450 (CYP24A1) using HepaRG (AID 2283478)
Summary of the method: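 Differentiated HepaRG cells, pre-cultured 48 h, were exposed in duplicate for 48 h in serum-free induction medium to 8 half-log concentrations (top 100 uM, 0.5% DMSO). CYP24A1 mRNA was quantified by TaqMan qRT-PCR, normalized to ACTB/GAPDH/POLR2A, fitted bidirectionally versus DMSO.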

[5] = read-out: Cytochrome P450 (CYP1A2), CYP1A2 (gene 1544); test: LTEA_HepaRG_CYP1A2: Life Technologies and Expression Analysis (LTEA) Assay for Cytochrome P450 (CYP1A2) using HepaRG (AID 2283479)
Summary of the method: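 Differentiated human HepaRG cells in serum-free induction medium were exposed in duplicate for 48 h to 8-point half-log concentrations up to 100 uM in 0.5% DMSO. CYP1A2 mRNA measured by qRT-PCR, normalized to ACTB, GAPDH, POLR2A; bidirectional fit vs DMSO.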

[6] = read-out: cysteine-aspartic acid protease (CASP8), CASP8 (gene 841); test: LTEA_HepaRG_CASP8: Life Technologies and Expression Analysis (LTEA) Assay for cysteine-aspartic acid protease (CASP8) using HepaRG (AID 2283480)
Summary of the method: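 CASP8 transcript measured by TaqMan qRT-PCR with ACTB/GAPDH/POLR2A normalization, after 48 h chemical exposure of HepaRG cells in serum-free induction medium. Eight concentrations, top 100 uM, half-log steps, 0.5% DMSO vehicle; fits in both directions versus DMSO.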

[7] = read-out: Cytochrome P450 (CYP2B6), CYP2B6 (gene 1555); test: LTEA_HepaRG_CYP2B6: Life Technologies and Expression Analysis (LTEA) Assay for Cytochrome P450 (CYP2B6) using HepaRG (AID 2283481)
Summary of the method: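 Differentiated HepaRG cells, serum-free induction medium, exposed 48 h in duplicate to 8-point half-log concentrations from 100 uM in 0.5% DMSO. CYP2B6 mRNA by qRT-PCR, normalized to ACTB, GAPDH, POLR2A; bidirectional fit versus DMSO.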

CYP2C8 (gene 1558) = test: LTEA_HepaRG_CYP2C8: Life Technologies and Expression Analysis (LTEA) Assay for CYP2C8 using HepaRG (AID 2283483)
Summary of the method: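 CYP2C8 expression measured by TaqMan qRT-PCR and normalized to three housekeeping genes. HepaRG cultures were treated for 48 h with an eight-point half-log series topping at 100 uM, vehicle 0.5% DMSO, duplicates; fitted both directions against DMSO.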

[8] = read-out: Cytochrome P450 2C19 (Homo sapiens) (UniProt P33261); test: LTEA_HepaRG_CYP2C19: Life Technologies and Expression Analysis (LTEA) Assay for CYP2C19 using HepaRG (AID 2283482)
Summary of the method: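 Differentiated human HepaRG cells were exposed for 48 h in serum-free induction medium to 8 concentrations (top 100 uM, half-log steps, 0.5% DMSO). CYP2C19 mRNA was measured by qRT-PCR, normalized to ACTB/GAPDH/POLR2A, and fitted bidirectionally against DMSO.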

Measured: AC50

Cytochrome P450 2C19 (Homo sapiens), sequence (P33261 whole entry, looked up): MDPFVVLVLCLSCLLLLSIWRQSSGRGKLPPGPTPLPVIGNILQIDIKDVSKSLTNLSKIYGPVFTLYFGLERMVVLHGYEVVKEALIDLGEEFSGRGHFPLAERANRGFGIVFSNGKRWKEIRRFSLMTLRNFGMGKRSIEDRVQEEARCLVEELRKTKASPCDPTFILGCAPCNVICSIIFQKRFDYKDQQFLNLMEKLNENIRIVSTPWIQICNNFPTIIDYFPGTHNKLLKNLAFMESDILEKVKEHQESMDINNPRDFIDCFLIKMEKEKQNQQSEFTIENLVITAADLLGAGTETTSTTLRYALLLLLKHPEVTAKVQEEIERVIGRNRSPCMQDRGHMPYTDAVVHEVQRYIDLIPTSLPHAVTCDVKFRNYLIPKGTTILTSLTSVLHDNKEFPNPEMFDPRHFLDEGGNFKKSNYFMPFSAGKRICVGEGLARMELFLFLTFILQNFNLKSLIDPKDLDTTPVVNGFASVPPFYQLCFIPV
Caspase-3 (Homo sapiens), sequence (P42574 whole entry, looked up): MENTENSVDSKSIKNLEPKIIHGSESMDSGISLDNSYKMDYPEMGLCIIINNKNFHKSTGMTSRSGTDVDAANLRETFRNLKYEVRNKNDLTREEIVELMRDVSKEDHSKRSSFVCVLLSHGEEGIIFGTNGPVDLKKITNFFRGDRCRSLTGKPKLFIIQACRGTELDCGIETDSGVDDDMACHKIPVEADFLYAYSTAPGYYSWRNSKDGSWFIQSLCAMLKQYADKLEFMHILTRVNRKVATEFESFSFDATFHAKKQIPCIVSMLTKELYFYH
Apoptosis regulator Bcl-2 (Homo sapiens), sequence (P10415 whole entry, looked up): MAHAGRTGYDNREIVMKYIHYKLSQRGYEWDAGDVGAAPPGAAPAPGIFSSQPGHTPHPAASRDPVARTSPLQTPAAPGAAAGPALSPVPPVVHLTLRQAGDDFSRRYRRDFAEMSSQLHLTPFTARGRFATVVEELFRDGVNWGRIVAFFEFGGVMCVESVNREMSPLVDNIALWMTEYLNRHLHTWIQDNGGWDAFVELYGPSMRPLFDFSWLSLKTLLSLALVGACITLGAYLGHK

CCCCC(CC)COC(=O)CCCCCCCCC(=O)OCC(CC)CCCC (configuration not stated)
not listed: [8]
inactive: all other assays above

COCCOc1cc2cc(C(=O)NC3CCN(C(C)C)CC3)n(CC(=O)Nc3ccc(Cl)cn3)c2cn1
active: [1] 45 µM | [5] 2.12 µM | [7] 70.6 µM | [8] 66.8 µM | CYP2C8 (gene 1558) 61.8 µM
inactive: [2] | [3] | Caspase-3 (Homo sapiens) | [4] | [6]

CCCC(=O)OCC
not listed: [8]
inactive: all other assays above

COc1ccc2sc(C(=O)Nc3nnn[nH]3)c(OC(C)C)c2c1
active: [2] 25.2 µM | [5] 15.8 µM | [6] 39.2 µM | [7] 87.1 µM | [8] 87 µM
inactive: all other assays above

CC(C)=CCCC(C)CCO (configuration not stated)
active: [5] 50 µM | [7] 11.7 µM
not listed: [8]
inactive: all other assays above

COc1ccc(-n2nc(C(F)F)cc2-c2ccc(S(C)=O)cc2)cc1 (configuration not stated)
active: [5] 50 µM | [7] 13.4 µM | [8] 26.8 µM
inactive: all other assays above

CC[C@H]1OC(=O)[C@H](C)[C@@H](O[C@H]2C[C@@](C)(OC)[C@@H](O)[C@H](C)O2)[C@H](C)[C@@H](O[C@@H]2O[C@H](C)C[C@H](N(C)C)[C@H]2O)[C@](C)(O)C[C@@H](C)C(=O)[C@H](C)[C@@H](O)[C@]1(C)O
active: [5] 59.1 µM | [7] 5.59 µM
not listed: [8]
inactive: all other assays above

COC(=O)CC(=O)OC
active: [7] 1.93 µM
not listed: [8]
inactive: all other assays above

COC(=O)c1c(Cl)c(Cl)c(C(=O)OC)c(Cl)c1Cl
not listed: [8]
inactive: all other assays above

CNS(=O)(=O)c1cc(C(=O)N2CCC(CCN3C4CCC3CC(n3c(C)nc5ccccc53)C4)(c3cccc(F)c3)CC2)c(Cl)cc1F (configuration not stated)
inactive: [3] | Caspase-3 (Homo sapiens) | [4] | [6]
active: [1] 30.5 µM | [2] 27.4 µM | [5] 27.2 µM | [7] 21.7 µM | CYP2C8 (gene 1558) 25.7 µM

O=C(O)c1cc(N=Nc2ccc(S(=O)(=O)Nc3ccccn3)cc2)ccc1O
active: [5] 75.7 µM
not listed: [8]
inactive: all other assays above
